Experiment [1] in a line: qHTS assay to identify small molecule agonists of the vitamin D receptor (VDR) signaling pathway - cell viability counter screen (AID 743224). Note: nearly all actives have a fitted effect of over 50% in size. To be noted: VDR-bla HEK293T viability, CellTiter-Glo luminescence, 16 h; series mostly up to 62.6 µM. In a few lines:
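Plated VDR-bla cells (4 h, 37C) received compound, incubated 16 h, then LiveBLAzer substrate 2 h RT; CellTiter-Glo added afterwards, luminescence read at 30 min.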

Experiment [2] in a line: qHTS assay to identify small molecule agonists of the NFkB signaling pathway (AID 1159509; active = well fitted curve in the direction sought with a large enough effect in the signal ratio in the repeat runs, not every such curve was filed as active; the % refers to the signal ratio). The conditions noted are these: NFkB-bla ME-180 cells, beta-lactamase FRET ratio, 5 h; series mostly up to 61 µM. In a few lines: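 ME-180 NFkB-bla, 2,000 cells/well, overnight plating; cpd pinned in DMSO, 5 h 37 C; B/G FRET substrate 1.5 h RT; ex 405, em 460/530 nm.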
On the technique in general: Quantitative high-throughput screening tests each substance at several concentrations.

The nature of experiment [3]: qHTS assay to identify small molecule agonists of the NFkB signaling pathway - cell viability counter screen (AID 1159515; calls by dose curve; note: nearly all actives have a fitted effect of over 55% in size). The conditions noted are these: NFkB-bla ME-180 viability, CellTiter-Glo luminescence, 5 h; series mostly up to 61 µM. In a few lines:
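Using the same wells as the NFkB reporter read, ME-180 NFkB-bla cells given compounds for 5 hr were assessed for viability via CellTiter-Glo, with luminescence taken after a 30 min room-temperature incubation.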

Experiment [4] in a line: qHTS assay to identify small molecule agonists of the endoplasmic reticulum stress response signaling pathway (AID 1159516; active = well fitted activation curve with a large enough effect in the signal ratio in the repeat runs, not every such curve was filed as active; the % refers to the signal ratio). The conditions noted are these: ESRE-bla HeLa, ER stress beta-lactamase reporter, 5 h; series mostly up to 61 µM. The method in brief: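 An ESRE-bla HeLa cell assay: compounds were pin-transferred from DMSO onto overnight-plated cells and left 5 hr at 37 C. Substrate was then loaded for 2 hr at room temperature before reading fluorescence at 460 nm and 530 nm.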

A short description of experiment [5]: qHTS assay to identify small molecule antagonists of the retinoid-related orphan receptor gamma (ROR-gamma) signaling pathway - cell viability counter screen (AID 1159520). Note: nearly all actives have a fitted effect of over 50% in size. The conditions noted are these: Tet-on RORgamma CHO cells viability, ATP luminescence, 16 h; series mostly up to 92.4 µM. The method in brief:
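Tet-on ROR gamma CHO cells (1,000/well) were plated 4 hr, given compounds in DMSO for 2 hr at 37 C, then induced with 1 uM final doxycycline for 16 hr. Viability was read as ATP by CellTiter-Glo luminescence after 30 min.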

Experiment [6] deals with Nuclear receptor ROR-gamma (Homo sapiens) (UniProt P51449). The experiment can be described thus: qHTS assay to identify small molecule antagonists of the retinoid-related orphan receptor gamma (ROR-gamma) signaling pathway (AID 1159521;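 note: CHO cells with doxycycline inducible ROR-gamma driving an RORE luciferase reporter; top concentration of the series differs between compounds; nearly all actives have a fitted effect of over 50% in size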). To be noted: Tet-on RORgamma CHO cells, RORE-luciferase, 16 h; series mostly up to 92.4 µM. The method in brief: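 Decreased RORE-driven luciferase luminescence indicates antagonism. Tet-on RORγ CHO cells received compound, then 1 uM final doxycycline 2 h later; signal read after 16 h incubation.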

A short description of experiment [7]: qHTS assay to identify small molecule agonists of the AP-1 signaling pathway - cell viability counter screen (AID 1159525; calls by dose curve; note: nearly all actives have a fitted effect of over 55% in size). The conditions noted are these: ME-180 AP-1-bla cells viability, ATP luminescence, 5 h; series mostly up to 76.8 µM. The method in brief: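 ME-180 AP-1-bla, 2500 cells/well, Opti-MEM + 0.5% dialyzed FBS; overnight 37 °C; cpd 15-pt titration, 5 h 37 °C; CellTiter-Glo 30 min RT; luminescence read; normalised to TOAB and DMSO controls.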

A short description of experiment [8]: qHTS assay to identify small molecule agonists of the AP-1 signaling pathway (AID 1159526; calls by dose curve). To be noted: ME-180 (cervical carcinoma) AP-1-bla reporter, beta-lactamase FRET ratio, 5 h; series mostly up to 76.8 µM.
Experiment [9] concerns the target Retinoic acid receptor RXR-alpha (Homo sapiens) (UniProt P19793). The experiment can be described thus: qHTS assay to identify small molecule agonists of the RXR signaling pathway (AID 1159527; calls by dose curve; note: nearly all actives have a fitted effect of over 35% in size; note: potency is the fitted concentration of half-maximal effect). The conditions noted are these: HEK293T RXRa-UAS-bla, beta-lactamase ratio, 16 h; series mostly up to 76.8 µM. In a few lines:
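16 hr incubation of compound-treated RXR-alpha-UAS-bla HEK 293T cells (2% charcoal-stripped FBS, 37 C) preceded a 2 hr room-temperature LiveBLAzer FRET substrate step and blue/green fluorescence measurement.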

Experiment [10] is described as follows: qHTS assay to identify small molecule agonists of the RXR signaling pathway - cell viability counter screen (AID 1159529).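 Note: HEK 293T cells carrying an RXR-alpha UAS beta-lactamase reporter; nearly all actives have a fitted effect of over 50% in size.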 The conditions noted are these: RXR-alpha-bla HEK293T viability, CellTiter-Glo, 16 h; series mostly up to 76.8 µM. The method in brief: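 In this parallel viability measure, GeneBLAzer RXR-alpha HEK 293T cells (2% charcoal-stripped FBS) were given a 5 hr preincubation, treated with compounds 16 hr at 37 C, and read by CellTiter-Glo luminescence.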

Experiment [11] can be described thus: qHTS assay to identify small molecule antagonists of the retinoid acid receptor (RAR) signaling pathway - cell viability counter screen (AID 1159551). Note: nearly all actives have a fitted effect of over 35% in size. The conditions noted are these: C3RL4 cells viability, ATP luminescence (CellTiter-Glo), 6 h; series mostly up to 92.4 µM. The method in brief: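 Retinol-stimulated (1 uM final) C3RL4 cells, compound 6 h, 37 C; readout CellTiter-Glo luminescence (ATP) after 30 min RT incubation.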

The nature of experiment [12]: qHTS assay to identify small molecule antagonists of the retinoic acid receptor (RAR) signaling pathway (AID 1159552; note: nearly all actives have a fitted effect of over 50% in size). To be noted: C3RL4 RARE luciferase reporter, retinol-stimulated, 6 h; series mostly up to 92.4 µM. In a few lines: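 C3RL4 RARE-luc cells, overnight plating; retinol 1 uM final added right after compound; 6 hr 37 C; luciferase read at 30 min RT.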

Experiment [13] in a line: qHTS assay to identify small molecule agonists of the retinoic acid receptor (RAR) signaling pathway (AID 1159553). To be noted: C3RL4 RARE luciferase reporter, agonist, 6 h; series mostly up to 73.3 µM. In a few lines:
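Reporter readout comes from luciferase under RARE control in C3RL4 cells; compound exposure lasts 6 hr at 37 C in 5% CO2, and luminescence is recorded following a 30 min room-temperature incubation with reagent.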

The nature of experiment [14]: qHTS assay to identify small molecule antagonists of the estrogen related receptor (ERR) signaling pathway from Tox21 library - cell viability counter screen (AID 1224834). Note: nearly all actives have a fitted effect of over 30% in size. To be noted: ERR reporter cells viability, CellTiter-Fluor, 17.5 h; series mostly up to 92.4 µM. The method in brief:
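After 17.5 h of compound exposure at 37 C, ERR cells are incubated with CellTiter-Fluor for 30 min and fluorescence intensity serves as the viability measure.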

Experiment [15] addresses Luciferin 4-monooxygenase (Photinus pyralis) (UniProt P08659). Put plainly: qHTS assay to identify small molecule inhibitors of firefly luciferase (AID 1224835). Note: nearly all actives have a fitted effect of over 25% in size. To be noted: purified P. pyralis luciferase, luminescence inhibition; series mostly up to 115 µM. In a few lines: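 Quantitative HTS format; KM concentrations of both substrates. Purified P. pyralis FLuc activity quantified from luminescence images.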

Experiment [16] can be described thus: qHTS assay to identify small molecule agonists of the constitutive androstane receptor (CAR) signaling pathway - cell viability counter screen (AID 1224836). Note: nearly all actives have a fitted effect of over 45% in size. To be noted: HepG2-CYP2B6-hCAR viability, CellTiter-Fluor, 23 h, PK11195 added to every well; series mostly up to 92.4 µM. The method in brief: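 Using CellTiter-Fluor, viability of HepG2 cells harbouring hCAR and CYP2B6-2.2kb was measured following 23 h incubation with a 15-concentration compound series plus PK11195 (0.75 uM final).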

The nature of experiment [17]: qHTS assay to identify small molecule antagonists of the constitutive androstane receptor (CAR) signaling pathway - cell viability counter screen (AID 1224837). Note: nearly all actives have a fitted effect of over 45% in size. The conditions noted are these: HepG2-CYP2B6-hCAR viability, CellTiter-Fluor, 23 h, co-treated with 50 nM CITCO; series mostly up to 92.4 µM. The method in brief: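 Counter screen run in HepG2-CYP2B6-hCAR cells: 4 hr settle, compound titration (15 concentrations) with 50 nM CITCO, 23 hr at 37 C/5% CO2, CellTiter-Fluor fluorescence.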

The target in experiment [18] is Nuclear receptor subfamily 1 group I member 3 (Homo sapiens) (UniProt Q14994). The experiment can be described thus: qHTS assay to identify small molecule antagonists of the constitutive androstane receptor (CAR) signaling pathway (AID 1224838). Note: nearly all actives have a fitted effect of over 40% in size. To be noted: HepG2-CYP2B6-hCAR luciferase, CITCO-stimulated, 24 h; series mostly up to 92.4 µM. In a few lines: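 Cell line: HepG2 double-stable for hCAR and CYP2B6-2.2kb reporter. Agonist: CITCO, 50 nM final. Compounds: 15 concentrations, 24 h, 37 C. Detection: ONE-Glo luminescence.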
Chain of Nuclear receptor subfamily 1 group I member 3 (Homo sapiens) (Q14994 whole entry, looked up): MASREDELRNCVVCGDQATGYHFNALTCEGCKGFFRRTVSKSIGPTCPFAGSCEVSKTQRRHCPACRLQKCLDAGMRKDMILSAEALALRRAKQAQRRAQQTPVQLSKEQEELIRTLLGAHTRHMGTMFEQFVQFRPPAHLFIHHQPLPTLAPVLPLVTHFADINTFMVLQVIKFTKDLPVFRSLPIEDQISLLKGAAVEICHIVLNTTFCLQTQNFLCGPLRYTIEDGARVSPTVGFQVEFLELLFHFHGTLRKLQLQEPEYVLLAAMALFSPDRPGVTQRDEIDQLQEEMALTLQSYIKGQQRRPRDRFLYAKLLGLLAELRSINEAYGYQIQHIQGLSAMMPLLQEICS

Experiment [19] is described as follows: qHTS assay to identify small molecule antagonists of the vitamin D receptor (VDR) signaling pathway - cell viability counter screen (AID 743225). Note: nearly all actives have a fitted effect of over 50% in size. The conditions noted are these: VDR-bla HEK293T viability, CellTiter-Glo luminescence, 16 h; series mostly up to 61 µM. In a few lines:
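Parallel cytotoxicity test: VDR-UAS-bla HEK 293T, 3 nM (final) 1-alpha,25-dihydroxyvitamin D3 with test compound, 16 h, 37C. Endpoint is CellTiter-Glo luminescence in the same wells.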

Results filed as inconclusive are left out. A number with no mark means an inactive call. Activity calls are given as the source filed them. Unless noted, calls come from the whole dose curve; as a rule, active = well fitted curve in the direction sought with a large enough effect in the repeat runs; inconclusive = weak or mixed curves; inactive = no such curve, though single readings can be large; an effect the other way counts as inactive or inconclusive. Where a SMILES comes first, the peptide text is derived from it.

Chain of Luciferin 4-monooxygenase (Photinus pyralis) (P08659 whole entry, looked up): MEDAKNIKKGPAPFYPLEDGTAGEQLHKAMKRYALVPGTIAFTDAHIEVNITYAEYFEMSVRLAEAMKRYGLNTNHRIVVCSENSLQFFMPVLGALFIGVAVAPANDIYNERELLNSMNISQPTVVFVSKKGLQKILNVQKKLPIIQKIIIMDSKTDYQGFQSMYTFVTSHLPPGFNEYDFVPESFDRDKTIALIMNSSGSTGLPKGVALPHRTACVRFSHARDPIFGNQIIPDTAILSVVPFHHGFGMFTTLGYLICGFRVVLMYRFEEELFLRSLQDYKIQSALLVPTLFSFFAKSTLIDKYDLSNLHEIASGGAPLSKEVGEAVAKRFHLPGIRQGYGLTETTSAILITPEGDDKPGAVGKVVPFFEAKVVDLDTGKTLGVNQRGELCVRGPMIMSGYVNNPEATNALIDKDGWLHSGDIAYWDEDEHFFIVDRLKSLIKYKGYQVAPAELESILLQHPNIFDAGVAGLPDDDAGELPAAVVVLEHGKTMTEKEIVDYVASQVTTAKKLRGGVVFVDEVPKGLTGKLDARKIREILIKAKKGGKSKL
Chain of Retinoic acid receptor RXR-alpha (Homo sapiens) (P19793 whole entry, looked up): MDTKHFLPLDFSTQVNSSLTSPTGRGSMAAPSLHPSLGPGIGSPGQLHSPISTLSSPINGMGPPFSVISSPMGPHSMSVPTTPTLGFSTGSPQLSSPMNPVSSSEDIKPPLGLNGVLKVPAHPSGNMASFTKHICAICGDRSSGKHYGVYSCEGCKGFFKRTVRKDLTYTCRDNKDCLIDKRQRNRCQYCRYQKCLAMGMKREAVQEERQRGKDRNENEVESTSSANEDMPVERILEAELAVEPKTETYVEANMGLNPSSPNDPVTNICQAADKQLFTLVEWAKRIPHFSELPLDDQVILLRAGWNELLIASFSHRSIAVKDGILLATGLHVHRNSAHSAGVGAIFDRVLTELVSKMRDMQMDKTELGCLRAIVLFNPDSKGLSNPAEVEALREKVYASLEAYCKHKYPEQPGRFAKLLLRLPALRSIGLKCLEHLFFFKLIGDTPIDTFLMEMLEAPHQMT

`CC1=NN(c2ccc(S(=O)(=O)O)cc2)C(=O)C1`: the molecule was called inactive in experiment [1], in experiment [2], in [3], in experiment [4], in [5] and in experiment [6]. The call in experiment [7], in experiment [8], in experiment [10], in experiment [11], in [12] and in experiment [14] was inactive. Also, the outcome in [16] and in experiment [17] was inactive. Besides, the Potency result in [9], in experiment [13], in experiment [15] and in [18] was “inactive” in each case.
`CCCCOC(=O)[C@H](C)O`: the outcome in experiment [1], in experiment [2], in experiment [3], in experiment [4], in experiment [5] and in [6] was inactive. Moreover, the result in experiment [7], in [8], in [10], in experiment [11], in [12] and in experiment [14] was inactive. Besides, the molecule was classed as inactive in experiment [16] and in experiment [17]. In addition, the Potency entry in [9], in [13], in experiment [15] and in [18] was “inactive” throughout.
Regarding `CC(=O)N[C@@H](CO)C(=O)N[C@@H](CC(=O)O)C(=O)N[C@@H](CCCCN)C(=O)N1CCC[C@H]1C(=O)O` (Ac-SDKP-OH), the molecule was called inactive in experiment [1], in experiment [2], in experiment [3], in experiment [4], in experiment [5] and in experiment [6]. Also, the molecule was classed as inactive in experiment [7], in [8], in experiment [10], in experiment [11], in [12] and in [14]. In addition, the outcome in experiment [16] and in experiment [17] was inactive. The Potency entry in experiment [9], in [13], in experiment [15] and in experiment [18] was “inactive” throughout.
In the case of `CCCCSCCCC`, the outcome in experiment [1], in [19], in experiment [2], in experiment [3], in [4] and in [5] was inactive. Also, the molecule was classed as inactive in [7], in [8], in experiment [10], in experiment [11], in experiment [12] and in experiment [16]. In [17], the outcome was inactive. For the same molecule, the Potency in experiment [9] is 21.9 µM (active). For the same molecule, the Potency entry in [13], in experiment [15] and in [18] was “inactive” in each case.
For the molecule `CCCC(CC)c1ccccc1` (configuration not stated), the call in [1], in experiment [19], in experiment [2], in [3], in [4] and in [5] was inactive. The outcome in [6], in experiment [7], in experiment [8], in experiment [10], in experiment [11] and in experiment [12] was inactive. For the same molecule, the outcome in [16] and in experiment [17] was inactive. Also, the Potency result in [9], in experiment [13], in experiment [15] and in [18] was “inactive” each time.
Take `C=C(C)C1CC=C(C)C(=O)C1` (configuration not stated): the outcome in [2], in [3], in experiment [4], in experiment [5], in [6] and in [7] was inactive. Further, the result in experiment [8], in [10], in experiment [11], in experiment [16] and in [17] was inactive. In addition, the Potency entry in [9] and in experiment [15] was “inactive” each time.

(Values after PubChem BioAssay (Tox21).)
